An excerpt weighted towards active compounds, which were near 10% of everything screened.
Luciferase inh – Photinus pyralis luciferase inhibition. P08659. purified P. pyralis luciferase, luminescence, biochemical. Potency, µM (top dose mostly 115 µM), actives largely listed as inhibitors. 76,000 tested, 2.5% active; also: nearly all actives have a fitted effect of over 65% in size
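Cell-free enzyme assay, 10nM P. pyralis luciferase, luciferin and ATP each at 10uM. Inhibition profiled over a 6-point titration, read as luminescence.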
HEK cytotox – HEK 293 cell cytotoxicity. 94,000 tested, 6.6% active. HEK 293 viability, ATP luminescence (CellTiter-Glo), 48-72 h. AID 1345083. Potency, µM (top dose mostly 115 µM), inactives show at the highest dose activity change, negative = cytotoxicity, hits mostly inhibitors; also: nearly all actives have a fitted effect of over 60% in size
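HEK 293 cells seeded at 250 cells/well were exposed to compound for 48 or 72 hr at 37 degree Celsius. Viability taken as ATP content by CellTiter-Glo luminescence.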
NIH3T3 tox – kills NIH 3T3 cells | 94,000 tested, 4.3% active | AID 1345082 | Potency, µM (top dose mostly 96.7 µM), inactives show at the highest dose activity change, negative = cytotoxicity, hits mostly inhibitors | NIH 3T3 viability, CellTiter-Glo ATP luminescence, 48-72 h; also: nearly all actives have a fitted effect of over 55% in size
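Cells were seeded at 400 per well, treated with pin-transferred compound, and kept 48 or 72 hr at 37 °C before CellTiter-Glo addition and luminescence imaging of cellular ATP.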
GPT2 inh – GPT2 alanine aminotransferase inhibition. Recombinant GPT2, coupled pyruvate oxidase/HRP Amplex Red fluorescence. Potency, µM (series often up to 57.7 µM), without a hit: at the highest dose activity change, negative = inhibition, most hits filed as inhibitors. 100,000 tested, 0.25% active. AID 1671188; also: nearly all actives have a fitted effect of over 60% in size
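Fluorescence read-out: pyruvate from GPT2 turnover coupled to pyruvate oxidase, HRP and Amplex Red (0.2mM ThPP, 0.2U/mL PO and HRP, 50uM Amplex final). Substrates 250uM a-KG, 2mM L-alanine; enzyme 10ng/uL; 30 min RT.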
hNpr1 antagonist – blocks ANP-stimulated signaling of human Npr1 receptor | HEK293 hNpr1 GloSensor cGMP, ANP-stimulated luminescence | Potency, µM (top dose mostly 46.3 µM), for inactives: at the highest dose activity change, negative = inhibition, usual class: inhibitors | 76,000 tested, 1.6% active; calls by dose curve; also: nearly all actives have a fitted effect of over 60% in size
Target sequence (P16066 whole entry, looked up): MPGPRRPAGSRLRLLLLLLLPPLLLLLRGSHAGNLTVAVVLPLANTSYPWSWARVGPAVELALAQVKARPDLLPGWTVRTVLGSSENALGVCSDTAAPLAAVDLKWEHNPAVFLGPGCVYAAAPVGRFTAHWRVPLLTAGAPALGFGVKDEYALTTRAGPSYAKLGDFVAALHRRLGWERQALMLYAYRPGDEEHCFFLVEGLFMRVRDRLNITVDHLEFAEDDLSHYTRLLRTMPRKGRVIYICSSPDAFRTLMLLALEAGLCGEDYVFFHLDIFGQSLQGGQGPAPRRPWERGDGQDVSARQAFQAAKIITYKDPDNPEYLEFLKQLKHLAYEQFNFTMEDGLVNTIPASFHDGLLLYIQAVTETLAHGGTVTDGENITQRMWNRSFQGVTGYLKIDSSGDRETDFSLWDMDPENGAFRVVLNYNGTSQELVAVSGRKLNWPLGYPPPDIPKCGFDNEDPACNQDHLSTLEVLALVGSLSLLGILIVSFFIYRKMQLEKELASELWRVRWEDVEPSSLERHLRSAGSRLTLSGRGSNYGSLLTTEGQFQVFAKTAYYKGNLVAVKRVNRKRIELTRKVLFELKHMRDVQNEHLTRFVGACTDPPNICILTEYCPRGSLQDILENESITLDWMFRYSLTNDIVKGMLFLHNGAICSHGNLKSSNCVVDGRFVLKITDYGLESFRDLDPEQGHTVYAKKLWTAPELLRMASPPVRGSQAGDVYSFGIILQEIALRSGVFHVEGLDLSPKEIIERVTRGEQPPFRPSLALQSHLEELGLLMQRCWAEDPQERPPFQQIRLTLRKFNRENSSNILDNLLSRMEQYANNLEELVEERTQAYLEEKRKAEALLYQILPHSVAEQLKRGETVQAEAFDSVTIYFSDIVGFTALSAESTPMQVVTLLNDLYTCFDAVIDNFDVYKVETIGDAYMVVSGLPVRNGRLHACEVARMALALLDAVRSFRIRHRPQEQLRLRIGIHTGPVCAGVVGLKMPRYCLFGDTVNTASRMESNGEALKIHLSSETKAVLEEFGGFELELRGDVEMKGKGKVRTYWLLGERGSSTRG
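HEK293 cells stably expressing human Npr1 and cGMP GloSensor pGS-40F, loaded 2 h with 2% GloSensor reagent, given compound 30 min at room temperature. Luminescence read before and 20 min after 0.1 nM hNppA.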
* hit, by the source's call; i = inactive; ? = inconclusive; . = no result given; ! = not confirmed by another sample; [ ] = remark or other dose. Unless noted, calls follow the shape of the dose curve; as a rule, active = well fitted curve in the direction sought with a large enough effect; inconclusive = small, poorly fitted or top-dose-only effect, or another doubt; inactive = no such curve, though single readings can be large; an effect the other way counts as inactive or inconclusive. % is scaled to controls: 0 for no effect and ±100 for the full control effect; potency is read from the fitted curve at half-maximal effect.

SMILES	Luciferase inh	HEK cytotox	NIH3T3 tox	GPT2 inh	hNpr1 antagonist
O=C(CN1C(=O)NC(c2ccc(Cl)cc2)C2=C1COC2=O)Nc1cccc(Br)c1 (stereo not drawn)	?	20µM*	?	-10.3%	?
CCN(Cc1ccncc1)C1CN(C(=O)c2nccc3ccccc23)C1	.	?	-28.7%	1.2%	.
O=C1CCN(Cc2ccncc2)CCCC(C(=O)NCc2cccc(C(F)(F)F)c2)CCN1 (stereo not drawn)	i	-5.7%	-9.9%	1.0%	-0.5%
COc1ccc(NCCN2CCCC2)cc1	.	0.7%[230 µM]	-12.0%[174 µM]	-20.7%[88.5 µM]	.
O=C(O)CCC(=O)N1Cc2ccccc2CC2(CCN(CC3CCNC3)C2)C1 (stereo not drawn)	.	i	-4.0%	i	.
Cc1cnc(C2CC2)n1C1CCN(S(=O)(=O)c2ccc3c(c2)OCCO3)CC1	.	?	?	i	.
CC1=C[C@@H](CO)[C@H](C(C)C)C[C@H]1Cc1nnc(-c2ccncc2)o1	i	100µM*	-25.0%[174 µM]	i	-15.3%[70.6 µM]
COc1ccc(Nc2ccnc(N3CCC(NC(=O)c4ccccc4)CC3)n2)cc1	.	35.5µM*	?	i	.
CN1Cc2ccc(NCc3ccccc3)nc2C(C)(C(=O)NCCOc2ccccc2)C1 (stereo not drawn)	63.1µM*	?	?	-26.1%[88.5 µM]	?
NCc1ccccc1-c1ccc(OC(F)(F)F)cc1	.	56.2µM*	?	i	.
Cc1cnc(C(=O)N[C@@H]2CCC[C@@H]2C(=O)N2CCN(c3ccccn3)CC2)cn1	i	-14.0%	-10.8%	i	0.0%
O=C(COc1ccc(-c2nnc3n2CCCC3)cc1)Nc1ccc(F)cc1	i	-3.3%	-8.6%	i	-1.3%
O=C(c1cc2n(n1)CC(c1ccc(Cl)cc1)OC2)N1CCN(c2ccccc2)CC1 (stereo not drawn)	i	?	?	0.9%	20µM*
Cc1cc(C)c(CNC(=O)c2nc(-c3cncnc3)cc3c2ccn3C(C)C)c(=O)[nH]1	i	?	?	i	5.3%[70.6 µM]
COC1CCCN(C(=O)c2cc(-c3ccc(F)cc3)cc3ncn(C)c23)C1 (stereo not drawn)	25.1µM*	?	-26.4%[138 µM]	-13.6%[88.5 µM]	1.0%[70.6 µM]
COc1ccccc1CC(=O)N1CCC(n2cc(-c3nc(-c4ccccc4)no3)nn2)CC1	i	-1.6%	-18.1%	i	-0.1%
CC(=O)c1ccc(NC(=O)O[C@@H]2CO[C@H]3[C@@H]2OC[C@@H]3NC(=O)Nc2ccc(Oc3ccccc3)cc2)cc1	i	31.6µM*	?	0.4%	?
Fc1ccccc1-c1cnc2n[nH]c(-c3ccc4c(c3)OCO4)c2n1	i	?	-11.9%[138 µM]	-1.1%[88.5 µM]	-21.4%[70.6 µM]
Cc1ccc(C(=O)N(C)C2CCc3ccccc32)cc1 (stereo not drawn)	?	100µM*	?	i	-4.2%[70.6 µM]
CCCNC(=O)C1COC2(CCN(C(=O)CC(C)C)CC2)N1C(=O)c1cccc(OC)c1 (stereo not drawn)	i	-6.0%	2.2%	-4.6%	-0.3%
O=C(N1CCC2(CC1)CN(c1ccncn1)CC2CO)C1(c2ccccc2)CC1 (stereo not drawn)	i	-17.5%	?	-18.0%	0.5%
COCCN1Cc2ccc(NCc3ccccc3)nc2C(C)(C(=O)Nc2ccc(F)cc2)C1 (stereo not drawn)	i	?	?	-24.4%	-16.3%
COc1cccc(CNC(=O)Nc2cccn3nc(C)nc23)c1	i	-2.1%	-15.0%	-0.9%	1.4%
O=C(NCCOc1ccccc1)c1cnc2n1CCN(Cc1ccccc1O)CC2	i	?	-25.0%[138 µM]	i	-17.1%[70.6 µM]
O=C1NCc2ccccc2CC12CCN(Cc1ccc(CO)o1)CC2	.	0.7%	-5.9%	i	.
SMILES	Luciferase inh	HEK cytotox	NIH3T3 tox	GPT2 inh	hNpr1 antagonist
Cc1noc(C)c1-c1cc(-c2ccc3c(c2)C(=O)NC3)cn2cncc12	i	-62.9%[172 µM]	12.6µM*	0.8%[88.5 µM]	0.1%[70.6 µM]
Cc1ncccc1C(=O)N1CC(Oc2ccccc2-c2nc(-c3ccccc3)no2)C1	39.8µM*	?	?	i	-4.3%
COc1cccc(CN2CC[C@@H]3C(=O)NCCCCCCN(Cc4ccncc4)[C@@H]3C2)n1	i	-11.6%	-15.1%	-0.8%	0.1%
CCc1noc(-c2cn(C3CCCN(C(=O)c4ccc(C(C)(C)C)cc4)C3)nn2)n1 (stereo not drawn)	i	?	-21.5%	i	-25.9%
CC(C)(C)OC(=O)N1CC(Nc2ccc(O)cc2)C1	.	44.7µM*	28.2µM*!	-5.5%[88.5 µM]	.
CC(=O)N1CCN(c2cc(-c3noc([C@@H]4CCCN4Cc4ccc(N(C)C)cc4)n3)ccn2)CC1	i	17.8µM*	-29.5%	-1.6%	-0.7%
COc1ccc(-c2nc(N3CCOC[C@H]3C)cc3c2CN(C(C)C)C3=O)cc1	i	112µM*	79.4µM*	-2.2%[88.5 µM]	2.8%[70.6 µM]
CNC(=O)c1ccc(CNc2cc(C3CC(O)C3)nc(N)n2)o1 (stereo not drawn)	i	i	-7.3%	i	2.3%
O=C(Nc1ccc(F)c(Cl)c1)C1=NO[C@@H]2CN(CCc3ccccc3)C[C@H]12	i	112µM*	?	-11.7%[88.5 µM]	-1.1%[70.6 µM]
Cc1ccc(S(=O)(=O)N2CC[C@H](c3nc4ccccc4[nH]3)C2)cc1	i	?	89.1µM*	-16.0%[88.5 µM]	-9.2%[70.6 µM]
Cc1cc(C)c(CNC(=O)c2nc(-c3cccc(O)c3)cc3[nH]ccc23)c(=O)[nH]1	?	79.4µM*	50.1µM*	-5.7%[88.5 µM]	3.1%[70.6 µM]
O=C(CC1CCCCC1)N1CCC(c2n[nH]c(=O)n2-c2ccccc2)CC1	i	-1.1%	-17.7%	i	9.9%
CNC(=O)c1cc(C)nc2onc(C3CCN(C(C)=O)CC3)c12	.	-2.2%[172 µM]	-23.9%[138 µM]	.	.
Cc1ccccc1C(=O)N1CCc2nc(-c3ccccc3)nc(-c3ccc(Cl)cc3)c2C1	i	?	?	i	-2.1%
CCN1C(=O)COC[C@@H]1[C@H](O)c1ccc(NC(=O)c2ccc3c(c2)OCO3)cc1	?	-5.4%[172 µM]	-3.0%[138 µM]	-4.4%[88.5 µM]	2.1%[70.6 µM]
COc1cccc(N2CC(C(=O)NCCc3ccc(Cl)cc3)NC2=O)c1 (stereo not drawn)	i	-23.6%	?	i	10.5%
COc1ccc(-n2cc(CN3CCCC(O)C3)c(-c3cccc(F)c3)n2)cc1 (stereo not drawn)	28.2µM*	?	?	-10.6%	0.2%
COc1ccc(-c2cc(N3CCCC(NC(=O)c4cc(C)cc(C)c4)C3)n[nH]2)cc1 (stereo not drawn)	?	44.7µM*	39.8µM*	?	-17.4%
Cc1cc2cc(-c3c(C)noc3C)nc(NCC3CC3)c2o1	i	?	?	i	-3.8%[70.6 µM]
CN1C[C@H](C(=O)Nc2cccc(F)c2)C[C@H]1c1cccc(C(F)(F)F)c1	i	63.1µM*	50.1µM*	3.9%[88.5 µM]	-24.0%[70.6 µM]
CCc1nn(-c2ccc(F)cc2)c(Oc2ccccc2)c1CCC(=O)N1CCCC1	i	44.7µM*	?	?	-26.6%
